Screening results (PubChem BioAssay)
Shown are actives, neighbours in structure and some others; about 8.1% of the full set was active somewhere.
Sfp PPTase inh: qHTS Assay for Inhibitors of Bacillus subtilis Sfp phosphopantetheinyl transferase (PPTase). 4'-phosphopantetheinyl transferase ffp (Bacillus subtilis), Q9F4F7. Biochemical Sfp PPTase activity, qHTS. Potency, µM, inactives show largest response in the series, negative = inhibition, actives largely listed as inhibitors. actives 3.5% (n = 310,000);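 further: the enzyme is Sfp with the accession as filed and its product quenches rhodamine fluorescence; 0% = enzyme reaction without inhibitor and -100% = no enzyme wells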
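After 15 min at room temperature with compound, 15 nM Sfp received 5 uM rhodamine-CoA plus 12.5 uM BHQ-2-ybbR (50 mM Hepes pH 7.6, 10 mM MgCl2). Rate came from the fluorescence difference over 30 min, ex 525/em 598 nm.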
RORgamma inh: qHTS for inhibitors of ROR gamma transcriptional activity. Nuclear receptor ROR-gamma (Mus musculus), P51450. Drosophila S2 Gal4-RORgamma UAS-luciferase reporter, 20 h. Potency, µM (top dose mostly 53.6 µM), for the others: at the highest dose activity change, negative = inhibition, most hits filed as inhibitors. actives 5.4% (n = 310,000). AID 2551, 2010; further: on the % scale 0 is the no-effect control and ±100 the full control effect; nearly all actives have a fitted effect of over 60% in size
Target sequence (P51450 whole entry, looked up, the tested form may be a part): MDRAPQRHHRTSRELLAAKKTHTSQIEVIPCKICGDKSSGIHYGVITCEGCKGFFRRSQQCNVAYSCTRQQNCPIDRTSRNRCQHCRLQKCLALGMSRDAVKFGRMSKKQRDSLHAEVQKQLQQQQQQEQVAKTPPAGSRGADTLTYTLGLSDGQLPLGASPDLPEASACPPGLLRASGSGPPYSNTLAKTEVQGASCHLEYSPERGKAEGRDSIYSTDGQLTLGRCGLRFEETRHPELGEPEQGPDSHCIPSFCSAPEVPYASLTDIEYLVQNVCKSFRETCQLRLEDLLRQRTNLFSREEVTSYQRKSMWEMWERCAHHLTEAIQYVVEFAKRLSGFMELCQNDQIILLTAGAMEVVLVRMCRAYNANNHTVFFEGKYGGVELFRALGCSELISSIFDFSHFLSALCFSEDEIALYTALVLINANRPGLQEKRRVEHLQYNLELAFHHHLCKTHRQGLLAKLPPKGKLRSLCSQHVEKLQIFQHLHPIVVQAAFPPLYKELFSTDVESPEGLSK
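Luminescence from a UAS-regulated Photinus luciferase reporter in stably transfected Drosophila Schneider cells is measured; decreased signal marks ROR gamma inhibition. Fusion expression is induced by 700 uM copper sulfate for 20 hr.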
VP16 counter: VP16 counterscreen qHTS for inhibitors of ROR gamma transcriptional activity; actives 3.5% (n = 310,000); Potency, µM (doses to about 53.6 µM), for inactives: at the highest dose activity, negative = inhibition, actives largely listed as inhibitors; Drosophila S2 Gal4-VP16 UAS-luciferase, luminescence, 20 h;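 further: Gal4-VP16 expression switched on by copper sulfate through the metallothionein promoter; on the % scale 0 is the no-effect control and ±100 the full control effect; nearly all actives have a fitted effect of over 50% in size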
PINK1 modulator: A Quantitative High throughput Screen to Identify Chemical Modulators of PINK1 Expression; PINK1 immunofluorescence, high-content cytometry, 24 h; Potency, µM (highest dose often 76.6 µM), for the others: top-dose activation (PINK1 increase), most hits filed as activators; actives 0.2% (n = 410,000); AID 624263, 2012; active means well fitted activation curve with a large enough effect; inconclusive means small, poorly fitted or top-dose-only effect; cell line not stated here; further: % of control where 0% means no effect; nearly all actives have a fitted effect of over 65% in size
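PINK1 protein level read as immunofluorescence by microplate cytometer in a fixed, stained stable cell line after 24 h exposure to five compound concentrations, with CCCP as control.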
ClpP mod: qHTS Assay for Activators of ClpP | ATP-dependent Clp protease proteolytic subunit (Bacillus subtilis (strain 168)), P80244 | purified B. subtilis ClpP, FRET peptide cleavage, 20 min | Potency, µM (doses to about 57.5 µM), without a hit: at the highest dose activity change, negative = active | actives 1.9% (n = 340,000) | AID 651965, 2013; active means well fitted falling curve with a large enough effect; inconclusive means small, poorly fitted or top-dose-only effect; inactive means no such curve, though single readings can be large or run the other way; further: the source files actives as falling curves though it sought activators and does not explain the sign; nearly all actives have a fitted effect of over 65% in size
Target sequence (P80244 whole entry, looked up): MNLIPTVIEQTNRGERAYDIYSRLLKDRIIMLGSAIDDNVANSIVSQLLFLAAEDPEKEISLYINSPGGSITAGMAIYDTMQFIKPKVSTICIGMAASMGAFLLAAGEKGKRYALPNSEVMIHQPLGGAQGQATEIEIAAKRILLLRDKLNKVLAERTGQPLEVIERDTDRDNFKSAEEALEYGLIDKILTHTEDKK
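Buffer: 100 mM Tris/HCl pH8, 100 mM KCl, 0.05% low protease BSA, 2.5% glycerol, 0.01% Tween-20. ClpP 10 microg/mL final; 20 min RT; delta FRET normalized to ADEP and DMSO controls.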
Epigenetic derep: Quantitative High-Throughput Screen for Regulators of Epigenetic Control; Potency, µM (titrated, usually from 53.9 µM), for inactives: at the top dose GFP activation, most hits filed as activators; murine LDR cells, GFP reporter derepression, 30 h; actives 0.2% (n = 280,000); further: % of control where 0% means no effect; nearly all actives have a fitted effect of over 60% in size
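GFP-positive cell count by laser-scanning cytometry (objects 20–120 um) after 30 h, 37 C compound exposure of murine LDR cells; reporter is CMV-GFP integrated at a silenced locus, inducible by HDAC or DNMT inhibitors.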
Active calls of the source: *; [ ] = dose if it differs, or a comment. Unless noted, the call rests on the fitted dose curve; in most records, active means well fitted curve in the direction sought with a large enough effect; inconclusive means small, poorly fitted or top-dose-only effect, or another doubt; inactive means no such curve, though single readings can be large; an effect the other way counts as inactive or inconclusive. Potency means the concentration at half of the fitted maximal effect.

For O=C(Nc1cccc2nsnc12)c1ccc(-c2ccc(Br)cc2)o1 the results were Sfp PPTase inh 40µM*, RORgamma inh -16%, VP16 counter 12%, PINK1 modulator inconclusive, ClpP mod -3% and Epigenetic derep -1%.
Screening Cc1ccc(OCC(=O)NNC(=O)CSc2ncc(C#N)c(N)n2)cc1 returned Sfp PPTase inh 12%, RORgamma inh 0.71µM*, VP16 counter inconclusive, PINK1 modulator 4%, ClpP mod 0% and Epigenetic derep -1%.
Screening COc1ccc2c(c1)CC(C(=O)Nc1cc(OC)c(OC)c(OC)c1)CO2 (stereo not drawn) returned PINK1 modulator 0%, ClpP mod -3% and Epigenetic derep 1%.
NC(=O)c1c(NC(=O)c2ccccc2)sc2c1CCc1ccccc1-2 was read as Sfp PPTase inh 16%, RORgamma inh 36%, VP16 counter inconclusive, PINK1 modulator 8%[38.3 µM], ClpP mod 32µM* and Epigenetic derep 1%.
For O=C(N/N=C/c1cccc(OC2CSC2)c1)c1ccccc1O the results were Sfp PPTase inh inconclusive, RORgamma inh 13µM*, VP16 counter 0%, PINK1 modulator 7%, ClpP mod inconclusive and Epigenetic derep -2%.
For Cc1ccc2nc(SCC(=O)NC(=O)NCc3ccco3)[nH]c2c1 the results were Sfp PPTase inh inconclusive, RORgamma inh 21%, VP16 counter 18µM*, PINK1 modulator 1%, ClpP mod -3% and Epigenetic derep 10%.
CC(C)CCC(CC(C)O)C(=O)NNC(=S)Nc1ccccc1 (stereo not drawn) was read as Sfp PPTase inh 19%, RORgamma inh -30%, VP16 counter -8%, PINK1 modulator 1%, ClpP mod -1% and Epigenetic derep 1%.
`Cn1c(CNc2cccc(C(F)(F)F)c2)n[nH]c1=S` gave Sfp PPTase inh -13%, RORgamma inh inconclusive, VP16 counter -4%, PINK1 modulator -2%, ClpP mod -1% and Epigenetic derep 3%.
CCOc1ccc2[nH]c(C)c(CN3CCN(CC)CC3)c(=O)c2c1 was read as Sfp PPTase inh -6%, RORgamma inh -1%, VP16 counter 4%, PINK1 modulator -2%, ClpP mod 16µM* and Epigenetic derep -1%.
`O=S(=O)(c1ccc(F)cc1)N1CCN(c2nc(-c3ccccc3)nc3ccccc23)CC1` gave PINK1 modulator 0% and ClpP mod inconclusive.
`COc1cccc(C2C(=O)N(C3CCCCC3)CC(=O)N2CCc2ccc(OC)c(OC)c2)c1` (stereo not drawn) gave PINK1 modulator 1%, ClpP mod 1% and Epigenetic derep 0%.
Cc1ccc(C2=NN(C(=O)CCl)C(c3cccs3)C2)o1 (stereo not drawn) was read as Sfp PPTase inh 50µM*, RORgamma inh inconclusive, VP16 counter inconclusive, PINK1 modulator 1%, ClpP mod -1% and Epigenetic derep -1%.
Screening COc1ccc(Nc2nc(C(=O)NCc3ccco3)cs2)cc1 returned Sfp PPTase inh 2%, RORgamma inh inconclusive, VP16 counter -8%, PINK1 modulator 2%, ClpP mod 1% and Epigenetic derep 0%.
O=C(/C=C/c1ccc(F)cc1)N1CCN(S(=O)(=O)/C=C/c2ccccc2)CC1 was read as Sfp PPTase inh -1%, RORgamma inh -19%, VP16 counter -11%, PINK1 modulator 0% and Epigenetic derep 6%.
`O=C(CSc1nc2ccc(Cl)cc2[nH]1)c1ccc2c(c1)OCO2` gave Sfp PPTase inh 79µM*, RORgamma inh 16%, VP16 counter -3%, PINK1 modulator 3%[38.3 µM], ClpP mod 1% and Epigenetic derep -1%.
Screening C=CCN(CC=C)S(=O)(=O)c1ccc(NC(=S)NC(=O)/C=C/c2ccc(C)cc2)cc1 returned Sfp PPTase inh 9%, RORgamma inh 10µM*, VP16 counter inconclusive, PINK1 modulator 7%, ClpP mod 1% and Epigenetic derep -1%.
For COc1ccc(-n2cc(-c3ccc(C)cc3)[n+]3c2SCC3)cc1 the results were Sfp PPTase inh 17%, RORgamma inh -22%, VP16 counter 7.9µM*, PINK1 modulator inconclusive, ClpP mod inconclusive and Epigenetic derep 2%.
`COC(=O)c1sccc1S(=O)(=O)N1CCN(c2ccccc2)CC1` gave PINK1 modulator 3%, ClpP mod 1% and Epigenetic derep 0%.
Screening CCc1cc2c(CN3CCN(C)CC3)cc(=O)oc2cc1O returned Sfp PPTase inh -4%, RORgamma inh inconclusive, VP16 counter 0%, PINK1 modulator -1%, ClpP mod inconclusive and Epigenetic derep -1%.
Cc1ccc2[nH]c3c(c2c1)CCC3=O was read as Sfp PPTase inh 5%, RORgamma inh -10%, VP16 counter 3%, ClpP mod 25µM* and Epigenetic derep -1%.
`Cc1noc(C)c1CC(=O)N1CCOc2c(cc(-c3nc4ccccc4s3)cc2OC2CCOC2)C1` (stereo not drawn) gave PINK1 modulator 0%.
Screening C=CCc1cccc(C2Nc3ccccc3C(=O)N2O)c1O (stereo not drawn) returned Sfp PPTase inh 5%, RORgamma inh 7.1µM*, VP16 counter inconclusive, PINK1 modulator 3%, ClpP mod 2% and Epigenetic derep -1%.
CCc1cccc2c(-c3ccccc3)c3c(nc12)OCC3 was read as Sfp PPTase inh -14%, RORgamma inh 4%, VP16 counter 5% and Epigenetic derep 4%.
CCOC(=O)c1noc2ncnc(N(CCC(=O)OC)c3ccccc3)c12 was read as PINK1 modulator 0%, ClpP mod -1% and Epigenetic derep 3%.
For CCC1(C2CCN(C(=O)c3ccc(C)cc3C)CC2)NC(=O)N(CCc2scnc2C)C1=O (stereo not drawn) the results were PINK1 modulator -1%.
Screening CC(=O)N(C)c1ccc(OCC(O)Cn2c(C)nc3ccccc32)cc1 (stereo not drawn) returned Sfp PPTase inh 28%, RORgamma inh -34%, VP16 counter 16µM*, PINK1 modulator -1% and Epigenetic derep -1%.
